Data on 39 targets can be found in the supplement of paper PMC10849652.

The full data set covers some 8,800 targets. This sample favours those with a hit. About 0.5% of all pairs of compound and target were hits. Unmarked numbers belong to inactive results.

Chain of UniProt P28065 (P28065 whole entry, looked up): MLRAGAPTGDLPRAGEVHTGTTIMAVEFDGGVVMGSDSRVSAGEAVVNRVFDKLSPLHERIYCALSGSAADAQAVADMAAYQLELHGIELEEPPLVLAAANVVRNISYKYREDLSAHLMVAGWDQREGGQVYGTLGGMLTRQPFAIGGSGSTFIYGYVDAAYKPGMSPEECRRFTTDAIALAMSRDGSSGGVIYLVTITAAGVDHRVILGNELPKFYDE
Chain of UniProt Q9BRX2 (Q9BRX2 whole entry, looked up): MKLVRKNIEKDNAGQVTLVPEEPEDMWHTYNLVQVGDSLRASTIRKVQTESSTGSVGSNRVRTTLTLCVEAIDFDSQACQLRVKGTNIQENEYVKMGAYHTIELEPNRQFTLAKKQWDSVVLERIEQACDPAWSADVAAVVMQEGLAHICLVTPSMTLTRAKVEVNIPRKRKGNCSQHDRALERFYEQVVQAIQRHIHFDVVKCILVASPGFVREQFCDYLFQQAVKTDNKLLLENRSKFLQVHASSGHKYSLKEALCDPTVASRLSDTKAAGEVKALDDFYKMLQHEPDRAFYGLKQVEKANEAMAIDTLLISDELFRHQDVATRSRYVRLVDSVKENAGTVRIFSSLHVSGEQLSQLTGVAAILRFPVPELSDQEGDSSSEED
Chain of UniProt Q96S99 (Q96S99 whole entry, looked up): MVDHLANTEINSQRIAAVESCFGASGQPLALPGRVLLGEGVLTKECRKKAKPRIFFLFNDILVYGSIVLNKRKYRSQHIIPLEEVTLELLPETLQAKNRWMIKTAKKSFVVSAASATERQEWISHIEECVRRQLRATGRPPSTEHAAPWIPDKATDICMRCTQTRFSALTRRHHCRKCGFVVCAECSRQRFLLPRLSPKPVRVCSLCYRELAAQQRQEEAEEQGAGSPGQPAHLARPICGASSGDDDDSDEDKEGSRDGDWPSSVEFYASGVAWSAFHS
Chain of UniProt Q8TD55 (Q8TD55 whole entry, looked up): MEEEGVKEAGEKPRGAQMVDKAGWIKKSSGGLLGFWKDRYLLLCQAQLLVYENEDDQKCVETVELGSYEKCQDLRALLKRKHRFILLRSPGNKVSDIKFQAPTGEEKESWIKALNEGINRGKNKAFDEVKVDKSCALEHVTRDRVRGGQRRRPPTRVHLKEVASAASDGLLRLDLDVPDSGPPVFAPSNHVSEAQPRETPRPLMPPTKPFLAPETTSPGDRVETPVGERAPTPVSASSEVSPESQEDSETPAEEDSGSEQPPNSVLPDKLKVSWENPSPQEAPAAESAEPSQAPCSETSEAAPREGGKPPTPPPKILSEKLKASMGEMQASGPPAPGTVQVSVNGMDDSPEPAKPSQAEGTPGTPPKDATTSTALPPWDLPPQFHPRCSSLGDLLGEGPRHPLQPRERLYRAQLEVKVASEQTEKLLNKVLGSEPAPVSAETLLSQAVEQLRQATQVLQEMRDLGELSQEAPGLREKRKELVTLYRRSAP
Chain of UniProt Q8N8N7 (Q8N8N7 whole entry, looked up): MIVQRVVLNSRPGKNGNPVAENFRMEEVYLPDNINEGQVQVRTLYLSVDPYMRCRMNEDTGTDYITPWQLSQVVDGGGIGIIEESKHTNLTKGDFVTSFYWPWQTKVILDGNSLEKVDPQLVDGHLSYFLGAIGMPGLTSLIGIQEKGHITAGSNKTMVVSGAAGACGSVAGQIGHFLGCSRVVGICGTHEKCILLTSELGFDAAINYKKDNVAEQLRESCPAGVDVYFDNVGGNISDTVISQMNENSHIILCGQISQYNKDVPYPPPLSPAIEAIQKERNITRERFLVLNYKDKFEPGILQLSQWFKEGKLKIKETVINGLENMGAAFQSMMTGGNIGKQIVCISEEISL
Chain of UniProt Q9H2H8 (Q9H2H8 whole entry, looked up): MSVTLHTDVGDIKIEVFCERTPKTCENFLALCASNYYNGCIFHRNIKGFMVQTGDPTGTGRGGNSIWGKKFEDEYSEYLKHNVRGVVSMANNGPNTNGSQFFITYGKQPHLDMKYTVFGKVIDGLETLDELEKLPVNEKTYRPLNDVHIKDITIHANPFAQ
Chain of UniProt Q96I23 (Q96I23 whole entry, looked up): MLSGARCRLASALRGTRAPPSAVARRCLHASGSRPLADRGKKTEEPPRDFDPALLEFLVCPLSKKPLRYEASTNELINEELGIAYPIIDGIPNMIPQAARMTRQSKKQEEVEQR
Chain of UniProt P13861 (P13861 whole entry, looked up): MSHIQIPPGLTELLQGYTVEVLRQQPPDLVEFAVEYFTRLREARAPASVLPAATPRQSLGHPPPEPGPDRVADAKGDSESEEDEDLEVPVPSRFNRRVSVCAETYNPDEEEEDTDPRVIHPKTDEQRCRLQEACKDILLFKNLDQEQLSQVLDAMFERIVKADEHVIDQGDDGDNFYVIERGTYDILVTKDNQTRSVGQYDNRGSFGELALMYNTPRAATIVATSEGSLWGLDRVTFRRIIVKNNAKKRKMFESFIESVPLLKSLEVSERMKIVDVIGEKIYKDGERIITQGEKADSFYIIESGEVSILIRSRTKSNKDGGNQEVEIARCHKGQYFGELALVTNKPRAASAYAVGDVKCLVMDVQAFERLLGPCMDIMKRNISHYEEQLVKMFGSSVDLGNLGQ
Chain of UniProt O15031 (O15031 whole entry, looked up): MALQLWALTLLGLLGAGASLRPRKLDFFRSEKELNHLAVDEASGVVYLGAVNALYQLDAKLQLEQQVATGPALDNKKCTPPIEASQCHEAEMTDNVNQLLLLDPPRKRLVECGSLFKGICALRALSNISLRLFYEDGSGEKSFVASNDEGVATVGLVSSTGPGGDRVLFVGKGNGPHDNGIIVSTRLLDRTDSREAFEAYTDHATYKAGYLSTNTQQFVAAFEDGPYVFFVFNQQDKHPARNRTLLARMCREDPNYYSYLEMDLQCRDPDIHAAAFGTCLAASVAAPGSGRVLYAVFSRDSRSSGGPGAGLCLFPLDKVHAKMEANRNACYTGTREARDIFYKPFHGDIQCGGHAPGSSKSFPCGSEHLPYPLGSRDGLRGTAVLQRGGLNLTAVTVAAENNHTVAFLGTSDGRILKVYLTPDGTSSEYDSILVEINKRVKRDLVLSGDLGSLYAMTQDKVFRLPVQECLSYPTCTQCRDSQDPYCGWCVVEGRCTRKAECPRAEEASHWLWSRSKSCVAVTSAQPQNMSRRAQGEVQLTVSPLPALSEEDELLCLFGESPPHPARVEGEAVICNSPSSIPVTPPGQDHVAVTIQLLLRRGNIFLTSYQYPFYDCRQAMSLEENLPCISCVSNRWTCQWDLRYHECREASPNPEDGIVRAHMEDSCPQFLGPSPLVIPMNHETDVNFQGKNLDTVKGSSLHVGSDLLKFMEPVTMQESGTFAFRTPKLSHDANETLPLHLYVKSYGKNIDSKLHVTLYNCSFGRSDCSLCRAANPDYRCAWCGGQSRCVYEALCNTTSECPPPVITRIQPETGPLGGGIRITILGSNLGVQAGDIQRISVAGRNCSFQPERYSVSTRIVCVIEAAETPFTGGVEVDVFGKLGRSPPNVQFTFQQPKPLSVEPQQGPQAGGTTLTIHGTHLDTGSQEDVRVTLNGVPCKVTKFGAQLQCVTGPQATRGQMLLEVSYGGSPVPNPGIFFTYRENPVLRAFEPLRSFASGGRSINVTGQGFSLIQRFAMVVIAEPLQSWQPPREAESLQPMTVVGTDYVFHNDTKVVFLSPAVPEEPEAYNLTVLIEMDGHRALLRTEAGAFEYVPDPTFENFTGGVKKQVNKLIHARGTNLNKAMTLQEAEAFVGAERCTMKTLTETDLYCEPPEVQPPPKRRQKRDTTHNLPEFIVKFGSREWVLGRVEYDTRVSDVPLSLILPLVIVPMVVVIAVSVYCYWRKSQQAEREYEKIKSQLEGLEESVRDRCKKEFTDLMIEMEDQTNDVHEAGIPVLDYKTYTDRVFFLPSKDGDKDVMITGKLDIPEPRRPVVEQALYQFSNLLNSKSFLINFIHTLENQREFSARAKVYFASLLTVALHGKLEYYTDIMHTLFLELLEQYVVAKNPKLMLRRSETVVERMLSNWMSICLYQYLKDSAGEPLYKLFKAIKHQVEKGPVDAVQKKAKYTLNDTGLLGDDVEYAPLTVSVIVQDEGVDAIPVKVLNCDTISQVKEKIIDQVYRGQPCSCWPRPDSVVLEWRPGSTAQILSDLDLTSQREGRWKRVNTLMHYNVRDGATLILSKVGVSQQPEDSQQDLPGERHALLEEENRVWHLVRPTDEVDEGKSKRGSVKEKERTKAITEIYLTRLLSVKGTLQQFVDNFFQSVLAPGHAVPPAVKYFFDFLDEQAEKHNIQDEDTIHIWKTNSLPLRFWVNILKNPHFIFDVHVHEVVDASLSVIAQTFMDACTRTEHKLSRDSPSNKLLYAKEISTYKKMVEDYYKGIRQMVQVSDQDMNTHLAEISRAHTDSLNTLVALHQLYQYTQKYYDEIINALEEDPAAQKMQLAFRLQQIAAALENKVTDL
Chain of UniProt Q9Y5K3 (Q9Y5K3 whole entry, looked up): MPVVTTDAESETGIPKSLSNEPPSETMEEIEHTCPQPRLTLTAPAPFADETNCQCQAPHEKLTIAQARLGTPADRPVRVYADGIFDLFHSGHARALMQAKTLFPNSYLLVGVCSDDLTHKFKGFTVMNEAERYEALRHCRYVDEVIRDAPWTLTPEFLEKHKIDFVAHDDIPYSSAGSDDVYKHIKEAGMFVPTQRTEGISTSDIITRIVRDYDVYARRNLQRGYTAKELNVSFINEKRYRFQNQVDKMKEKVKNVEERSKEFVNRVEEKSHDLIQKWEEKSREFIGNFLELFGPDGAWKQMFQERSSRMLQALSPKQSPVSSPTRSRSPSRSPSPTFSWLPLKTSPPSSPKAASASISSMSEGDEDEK
Chain of UniProt Q9UHV9 (Q9UHV9 whole entry, looked up): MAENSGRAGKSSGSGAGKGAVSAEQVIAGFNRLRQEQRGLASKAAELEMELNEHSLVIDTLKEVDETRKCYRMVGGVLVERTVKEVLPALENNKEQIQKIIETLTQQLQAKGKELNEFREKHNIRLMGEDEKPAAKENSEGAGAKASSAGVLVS
Chain of UniProt P07737 (P07737 whole entry, looked up): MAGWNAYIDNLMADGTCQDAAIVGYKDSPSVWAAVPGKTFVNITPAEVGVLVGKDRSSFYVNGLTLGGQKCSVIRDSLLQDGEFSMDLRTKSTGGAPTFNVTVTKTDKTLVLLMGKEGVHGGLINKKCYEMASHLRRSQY

Compound in the first assay: Cc1cn(-c2cc(NC(=O)c3ccc(C)c(Nc4nccc(-c5cccnc5)n4)c3)cc(C(F)(F)F)c2)cn1 [nilotinib]
The assay is described as follows: log2 fold change, soluble protein after heating vs DMSO (PISA); higher = thermal stabilisation; K562 lysate, 10 uM; active = over 0.2 and 3.5 SD of the protein, either way, in both replicates (recomputed). An outline of the steps:
(§1)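 Pellets of K562 cells were dounce-homogenised in PBS pH 7.4 with 1 mM MgCl2, and the crude extract was held at 1 mg/mL protein for a 30 min treatment with 10 μM compound. Aliquots were heated for 3 min over 48°C-58°C and pooled before NP-40 was added to 0.5% at 4°C. The supernatant from 21,000xg for 90 min was quantified by TMTpro 16plex LC-MS/MS with channel sums equalised. Values are reported from duplicates as log-two fold change in thermal stability relative to solvent controls.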
Consider PRRC2A (UniProt P48634), for which the log2 fold change was -0.044.

With PSMB9 (UniProt P28065), the log2 fold change was 0.019.

Turning to PRKAR2A (UniProt P13861), the log2 fold change was -0.036.

PLEKHF1 (UniProt Q96S99): the log2 fold change was -0.03.

Consider QKI (UniProt Q96PU8), for which the log2 fold change was -0.053.

Take PGRMC1 (UniProt O00264): the log2 fold change is 0.028.

With PYURF (UniProt Q96I23), the log2 fold change is -0.03.

As to PRKAB2 (UniProt O43741), the log2 fold change is 0.033.

Regarding PHKA1 (UniProt P46020), the log2 fold change is -0.059.

Regarding PUS1 (UniProt Q9Y606), the log2 fold change is 0.005.

Regarding POC5 (UniProt Q8NA72), the log2 fold change was 0.01.

Take PELO (UniProt Q9BRX2): the log2 fold change was 0.012.

As to PPIL2 (UniProt Q13356), the log2 fold change was -0.032.

On to PUM1 isoform 3 (UniProt Q14671), for which the log2 fold change was -0.072.

In the case of PTPN7 isoform 3 (UniProt P35236), the log2 fold change was -0.03.

PDCD6IP isoform 2 (UniProt Q8WUM4): the log2 fold change was -0.018.

Regarding PRPH isoform 2 (UniProt P41219), the log2 fold change was -0.022.

PIR (UniProt O00625): the log2 fold change was 0.011.

Take PTGR2 (UniProt Q8N8N7): the log2 fold change is 0.024.

Take PPP2R5C isoform 5 (UniProt Q13362): the log2 fold change was 0.016.

Take PFKFB3 isoform 4 (UniProt Q16875): the log2 fold change was 0.018.

With PFDN2 (UniProt Q9UHV9), the log2 fold change is -0.011.

On to PPFIA2 (UniProt O75334), for which the log2 fold change is -0.046.

Consider PCYT1B (UniProt Q9Y5K3), for which the log2 fold change was -0.079.

On to PPP1R11 (UniProt O60927), for which the log2 fold change is -0.03.

With PMS2 (UniProt P54278), the log2 fold change was -0.024.

With PLXNB2 (UniProt O15031), the log2 fold change was -0.052.

Turning to PUS3 (UniProt Q9BZE2), the log2 fold change was -0.019.

On to PSTPIP2 (UniProt Q9H939), for which the log2 fold change is 0.029.

As for PGPEP1 (UniProt Q9NXJ5), the log2 fold change is 0.018.

For the target PTPN6 isoform 4 (UniProt P29350), the log2 fold change is -0.002.

In the case of PDE2A (UniProt O00408), the log2 fold change is 0.021.

On to PPIL3 (UniProt Q9H2H8), for which the log2 fold change was 0.121.

As for PI4K2B (UniProt Q8TCG2), the log2 fold change is -0.037.

Take PRIM2 (UniProt P49643): the log2 fold change was 0.052.

For PFN1 (UniProt P07737), the log2 fold change was -0.002.

With PIP4P2 (UniProt Q8N4L2), the log2 fold change was 0.287 (active).

As for PLEKHO2 (UniProt Q8TD55), the log2 fold change is 0.207.

Regarding POLD3 (UniProt Q15054), the log2 fold change was 0.03.

Compound in the next assay: Cc1nc(Nc2n[nH]c3c2CN(C(=O)N[C@H](CN(C)C)c2ccccc2)C3(C)C)c2sccc2n1
The assay is described as above. The essentials:
as §1
As for PRRC2A (UniProt P48634), the log2 fold change is 0.01.

In the case of PSMB9 (UniProt P28065), the log2 fold change was 0.092.

On to PRKAR2A (UniProt P13861), for which the log2 fold change was -0.051.

In the case of PLEKHF1 (UniProt Q96S99), the log2 fold change is -0.028.

On to QKI (UniProt Q96PU8), for which the log2 fold change was 0.006.

On to PGRMC1 (UniProt O00264), for which the log2 fold change is 0.015.

With PYURF (UniProt Q96I23), the log2 fold change was 0.051.

As to PRKAB2 (UniProt O43741), the log2 fold change is 0.203.

In the case of PHKA1 (UniProt P46020), the log2 fold change is 0.14.

Take PUS1 (UniProt Q9Y606): the log2 fold change was -0.042.

Take POC5 (UniProt Q8NA72): the log2 fold change was 0.058.

Consider PELO (UniProt Q9BRX2), for which the log2 fold change is -0.025.

In the case of PPIL2 (UniProt Q13356), the log2 fold change was 0.014.

With PUM1 isoform 3 (UniProt Q14671), the log2 fold change was -0.012.

Turning to PTPN7 isoform 3 (UniProt P35236), the log2 fold change is 0.017.

PDCD6IP isoform 2 (UniProt Q8WUM4): the log2 fold change was 0.007.

Take PRPH isoform 2 (UniProt P41219): the log2 fold change is 0.032.

Consider PIR (UniProt O00625), for which the log2 fold change is -0.011.

On to PTGR2 (UniProt Q8N8N7), for which the log2 fold change was -0.044.

As for PPP2R5C isoform 5 (UniProt Q13362), the log2 fold change was 0.003.

Turning to PFKFB3 isoform 4 (UniProt Q16875), the log2 fold change was -0.023.

Consider PFDN2 (UniProt Q9UHV9), for which the log2 fold change was 0.013.

For PPFIA2 (UniProt O75334), the log2 fold change is 0.027.

Regarding PCYT1B (UniProt Q9Y5K3), the log2 fold change is -0.003.

As for PPP1R11 (UniProt O60927), the log2 fold change was 0.035.

With PMS2 (UniProt P54278), the log2 fold change was -0.021.

Take PLXNB2 (UniProt O15031): the log2 fold change is 0.019.

Turning to PUS3 (UniProt Q9BZE2), the log2 fold change is 0.045.

For the target PSTPIP2 (UniProt Q9H939), the log2 fold change is 0.016.

On to PGPEP1 (UniProt Q9NXJ5), for which the log2 fold change was 0.019.

For the target PTPN6 isoform 4 (UniProt P29350), the log2 fold change was -0.028.

In the case of PDE2A (UniProt O00408), the log2 fold change was -0.033.

On to PPIL3 (UniProt Q9H2H8), for which the log2 fold change was 0.023.

In the case of PI4K2B (UniProt Q8TCG2), the log2 fold change is 0.021.

As to PRIM2 (UniProt P49643), the log2 fold change is 0.007.

As to PFN1 (UniProt P07737), the log2 fold change is 0.002.

In the case of PIP4P2 (UniProt Q8N4L2), the log2 fold change is -0.073.

Take PLEKHO2 (UniProt Q8TD55): the log2 fold change was -0.237.

Take POLD3 (UniProt Q15054): the log2 fold change is -0.014.
